Consider 13 molecules from PubChem BioAssay (NCATS).

Results filed as inconclusive are left out. Calls of active or inactive are those of the source. Unless noted, calls come from the whole dose curve; as a rule, active = well fitted curve in the direction sought with a large enough effect; inconclusive = small, poorly fitted or top-dose-only effect, or another doubt; inactive = no such curve, though single readings can be large; an effect the other way counts as inactive or inconclusive.

Experiment [1] is described as follows: qHTS to identify inhibitors of the type 1 interferon - major histocompatibility complex class I in skeletal muscle: primary screen against the NCATS Mechanism Interrogation Plate v5.0 (MIPE) Libary (AID 1347411).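 For activity change, negative = inhibition: plate controls were vehicle for no effect and reference inhibitor for full effect.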 Note: nearly all actives have a fitted effect of over 65% in size. Note: potency is the fitted concentration of half-maximal effect. The procedure, abridged: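 Seed engineered human myoblasts (HLA-B HiBit) in medium without dexamethasone containing 4 ng/ml IFN-beta; after 1 hr add compound titrations (top 46 uM final). Incubate 24 hrs at 37 C, lyse 10 min with HiBiT reagent, read luminescence.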

A short description of experiment [2]: Primary qHTS for inhibitors of nuclear receptor binding SET domain protein 2 (NSD2) in an isogenic RCH-ACV NSD2 p.E1099K mutant (9B) (AID 1645876). Note: nearly all actives have a fitted effect of over 70% in size. Note: potency is the fitted concentration of half-maximal effect.
Experiment [3] is described as follows: Primary qHTS for inhibitors of nuclear receptor binding SET domain protein 2 (NSD2) in an RCH-ACV wild type WT cells (2C) (AID 1645877). Note: nearly all actives have a fitted effect of over 70% in size. Note: potency is the fitted concentration of half-maximal effect.
For experiment [4], the target named is Glutathione peroxidase 1 (Homo sapiens) (UniProt P07203). Kind of experiment: Primary qHTS Assay for Inhibitors of Recombinant Selenoprotein Glutathione Peroxidase 1 (GPX1) (AID 1845191). Note: nearly all actives have a fitted effect of over 65% in size. The procedure, abridged: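 GR-coupled readout: NADPH consumption tracked by fluorescence, ex 340/em 450 nm, at t=0 and after 15 min at RT. Final mix 10 nM GPX1, 1 mM GSH, 0.5 mM CHP, 0.5 mM NADPH, 100 nM GR, 0.01% BSA, following 30 min enzyme–compound preincubation.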

Experiment [5] deals with Phospholipid hydroperoxide glutathione peroxidase GPX4 (Homo sapiens) (UniProt P36969). Kind of experiment: Primary qHTS Assay for Inhibitors of Recombinant Selenoprotein Glutathione Peroxidase 4 (GPX4) (AID 1845192). For activity change, negative = inhibition: series mostly up to about 50 µM; % is set by controls: 0 for no effect and ±100 for the full control effect. Note: nearly all actives have a fitted effect of over 65% in size. The settings on record: outcome: dose series up to 50 µM unless noted. The procedure, abridged:
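Steps: GPX4 plus compound, 30 min RT; add GR/GSH/NADPH master mix; start with cumene hydroperoxide; read 340/450 nm fluorescence at 0 and 15 min. Finals were 200 nM GPX4, 1 mM GSH, 0.5 mM CHP, 0.5 mM NADPH, 100 nM GR.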

A short description of experiment [6]: qHTS drug screen for cell cycle checkpoint inhibitors in PARPi-resistant BRCA-mutant ovarian cancer cell lines. (AID 1963452; calls by dose curve; note: potency is the fitted concentration of half-maximal effect). The settings on record: PEO1/OlaR viability, CellTiter-Glo luminescence, 96 h; for Z-AUC: stronger effect = lower value. The procedure, abridged: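 PEO1, PEO4 and PEO1/OlaR ovarian cancer cells, 600 per well, exposed 96 h at 37C to a dilution series. Viability read by CellTiter-Glo luminescence, normalized to DMSO and empty wells; activity summarized as Z-AUC.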

[7] abbreviates: measured here: PEO1 parental Z-AUC.

Sequence of Phospholipid hydroperoxide glutathione peroxidase GPX4 (Homo sapiens) (P36969 whole entry, looked up): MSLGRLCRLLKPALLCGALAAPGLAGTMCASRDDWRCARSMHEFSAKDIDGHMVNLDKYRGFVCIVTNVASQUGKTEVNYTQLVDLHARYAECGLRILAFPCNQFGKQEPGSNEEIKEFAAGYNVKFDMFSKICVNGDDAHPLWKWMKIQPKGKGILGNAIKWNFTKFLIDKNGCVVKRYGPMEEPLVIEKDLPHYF
Sequence of Glutathione peroxidase 1 (Homo sapiens) (P07203 whole entry, looked up): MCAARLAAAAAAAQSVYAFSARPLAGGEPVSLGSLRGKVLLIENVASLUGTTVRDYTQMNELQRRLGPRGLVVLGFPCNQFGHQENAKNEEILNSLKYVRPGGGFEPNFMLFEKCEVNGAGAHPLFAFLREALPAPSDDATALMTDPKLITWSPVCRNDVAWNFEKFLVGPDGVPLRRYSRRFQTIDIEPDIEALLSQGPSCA

As for `Cc1c(-c2ccc(-c3ccccc3F)cc2)nc2ccc(F)cc2c1C(=O)O`, the Potency entry in experiment [1], in experiment [4] and in experiment [5] was “inactive” throughout. Besides, the Potency in experiment [2] was 105 nM (active); in experiment [3], 148 nM (active); in experiment [6], 2750 nM (active). In addition, the Z-AUC was -1.54 in experiment [6] (setting [7]) and -1.34 in experiment [6] (measured here: PEO4 Z-AUC).
As to `NS(=O)(=O)c1ccc(S(=O)(=O)Nc2cccc3c(Cl)c[nH]c23)cc1`, the Potency result in experiment [1], in experiment [4] and in experiment [5] was “inactive” throughout. Further, the Potency in experiment [2] was 742 nM (active); in experiment [3], 590 nM (active). Moreover, the values for the Z-AUC in experiment [6], in experiment [6] (setting [7]) and in experiment [6] (measured here: PEO4 Z-AUC) were -0.956 (inactive), -0.0531 and -0.727, respectively.
`COCCOC(=O)N1CCN(S(=O)(=O)c2cc(F)c(Oc3ccc(Cl)cc3)c(F)c2)C(C(=O)NO)C1` (centres undefined): the Potency in experiment [1] was 18600 nM (active); in experiment [2], 5900 nM (active); in experiment [3], 4680 nM (active). The Potency entry in experiment [4] and in experiment [5] was “inactive” in each case. Also, the Z-AUC in experiment [6] was -1.01 (inactive); in experiment [6] (setting [7]), -1.23; in experiment [6] (measured here: PEO4 Z-AUC), -1.17.
`CN1C(=O)[C@@H](NC(=O)c2n[nH]c(Cc3ccccc3)n2)COc2ccccc21`: the Potency result in experiment [1], in experiment [2], in experiment [3], in experiment [4] and in experiment [5] was “inactive” in each case. Besides, the results for the Z-AUC in experiment [6], in experiment [6] (setting [7]) and in experiment [6] (measured here: PEO4 Z-AUC) were -0.646 (inactive), -0.812 and -0.659, respectively.
Turning to `COc1cc2c3c(n(CCCn4ccnc4)c(=O)c2cc1OC)-c1cc2c(cc1C3=O)OCO2`, the Potency result in experiment [1], in experiment [4] and in experiment [5] was “inactive” each time. Moreover, the Potency in experiment [2] was 10.5 nM (active); in experiment [3], 13.2 nM (active); in experiment [6], 7.8 nM (active). Also, the Z-AUC in experiment [6] (setting [7]) is -2.51; in experiment [6] (measured here: PEO4 Z-AUC), -1.77.
As for `C[C@H](Nc1nc(N[C@H](C)C(F)(F)F)nc(-c2cccc(Cl)n2)n1)C(F)(F)F`, the Potency result in experiment [1], in experiment [2], in experiment [3], in experiment [4] and in experiment [5] was “inactive” each time. For the same molecule, the Z-AUC in experiment [6] was -0.138 (inactive); in experiment [6] (setting [7]), 0.592; in experiment [6] (measured here: PEO4 Z-AUC), 0.804.
Turning to `CNCCCOc1cc(F)c(-c2c(Cl)nc3ncnn3c2N[C@@H](C)C(F)(F)F)c(F)c1`, the Potency entry in experiment [1], in experiment [4] and in experiment [5] was “inactive” throughout. For the same molecule, the values for the Potency in experiment [2], in experiment [3] and in experiment [6] were 66.1 nM (active), 46.8 nM (active) and 155 nM (active), respectively. Further, the Z-AUC in experiment [6] (setting [7]) is -1.35; in experiment [6] (measured here: PEO4 Z-AUC) it was -1.7.
With `COc1ccc(S(=O)(=O)N[C@@H](CNc2nc(C)nc(N3CCC(c4ccc5c(n4)NCCC5)CC3)c2C)C(=O)O)cc1`, the Potency result in experiment [1], in experiment [2], in experiment [3], in experiment [4] and in experiment [5] was “inactive” each time. Besides, the Potency in experiment [6] is 61.6 nM (active). The Z-AUC was -1.54 in experiment [6] (setting [7]) and -1.12 in experiment [6] (measured here: PEO4 Z-AUC).
`COc1cc2c(cc1OC)CN(CCc1ccc(-n3nnc(-c4cc(OC)c(OC)cc4NC(=O)c4cc(=O)c5ccccc5o4)n3)cc1)CC2`: in experiment [1], the activity change, negative = inhibition was -5.16% [at 0.314 µM] (inactive). The outcome in experiment [2] was “inactive [at 0.588 µM]”; in experiment [3] it was “inactive [at 0.588 µM]”; in experiment [4] it was “inactive [at 0.4 µM]”; in experiment [5], “inactive [at 0.409 µM]”. Besides, the values for the Z-AUC in experiment [6], in experiment [6] (setting [7]) and in experiment [6] (measured here: PEO4 Z-AUC) were 2.8 (inactive), 2.17 and 2.67, respectively.
On to `N=C1CCCN1Cc1[nH]c(=O)[nH]c(=O)c1Cl`, for which the Potency result in experiment [1], in experiment [2], in experiment [3], in experiment [4] and in experiment [5] was “inactive” each time. Besides, the Z-AUC was -0.424 (inactive) in experiment [6], 0.0295 in experiment [6] (setting [7]) and -0.23 in experiment [6] (measured here: PEO4 Z-AUC).
On to `CN1CCCN(C(=O)c2cccc(-c3ccc(/C=C4/C(=O)Nc5ccc(Cl)cc54)o3)c2)CC1`, for which the figures for the Potency in experiment [1], in experiment [2] and in experiment [3] were 8290 nM (active), 186 nM (active) and 166 nM (active), respectively. For the same molecule, the Potency result in experiment [4] and in experiment [5] was “inactive” each time. Besides, the values for the Z-AUC in experiment [6], in experiment [6] (setting [7]) and in experiment [6] (measured here: PEO4 Z-AUC) were 0.657 (inactive), -0.436 and -0.635, respectively.
For `Nc1nccc2c1ncn2[C@@H]1C=C(CO)[C@@H](O)[C@H]1O`, the Potency entry in experiment [1], in experiment [4] and in experiment [5] was “inactive” in each case. The Potency in experiment [2] was 209 nM (active); in experiment [3], 148 nM (active). Further, the Z-AUC in experiment [6] was -0.397 (inactive); in experiment [6] (setting [7]), -0.938; in experiment [6] (measured here: PEO4 Z-AUC), -1.07.
Take `O=C(CCNC(=O)c1ccc(OC(F)(F)F)cc1)N[C@@H]1CCCc2ccccc21`: the Potency entry in experiment [1], in experiment [2], in experiment [3], in experiment [4] and in experiment [5] was “inactive” in each case. For the same molecule, the Z-AUC in experiment [6] is 1.15 (inactive); in experiment [6] (setting [7]) it was 0.0965; in experiment [6] (measured here: PEO4 Z-AUC) it was 0.626.
